Source: PubChem BioAssay AID588591 (National Center for Advancing Translational Sciences (NCATS), 2011)
Among all 390,000 compounds or so, about 4,700 (1.2%) were called active. About 4% were inconclusive and are not listed. This excerpt belongs to a sample that is enriched for actives. Unmarked numbers belong to inactive results. Calls come from the whole dose curve; as a rule, active = well fitted inhibition curve with a large enough effect; inconclusive = small, poorly fitted or top-dose-only effect, or another doubt; inactive = no such curve, though single readings can be large or run the other way.

Biological target: DNA polymerase eta (Homo sapiens) (UniProt Q9Y253)
Assay: qHTS for Inhibitors of Polymerase Eta
Details: recombinant Pol eta, fluorescent DNA replication assay; series mostly up to 114 µM; activity change, negative = inhibition: at the top concentration
How it was run: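 Pol eta (10 nM) was preincubated with compounds for 15 min at room temperature, after which fluorescent replication substrate (50 nM final) was added to start the reaction. Fluorescence was read kinetically at 0 and 10 min.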
% is set by controls: 0 for no effect and ±100 for the full control effect; potency is the fitted concentration of half-maximal effect.

Chain of DNA polymerase eta (Homo sapiens) (Q9Y253 whole entry, looked up): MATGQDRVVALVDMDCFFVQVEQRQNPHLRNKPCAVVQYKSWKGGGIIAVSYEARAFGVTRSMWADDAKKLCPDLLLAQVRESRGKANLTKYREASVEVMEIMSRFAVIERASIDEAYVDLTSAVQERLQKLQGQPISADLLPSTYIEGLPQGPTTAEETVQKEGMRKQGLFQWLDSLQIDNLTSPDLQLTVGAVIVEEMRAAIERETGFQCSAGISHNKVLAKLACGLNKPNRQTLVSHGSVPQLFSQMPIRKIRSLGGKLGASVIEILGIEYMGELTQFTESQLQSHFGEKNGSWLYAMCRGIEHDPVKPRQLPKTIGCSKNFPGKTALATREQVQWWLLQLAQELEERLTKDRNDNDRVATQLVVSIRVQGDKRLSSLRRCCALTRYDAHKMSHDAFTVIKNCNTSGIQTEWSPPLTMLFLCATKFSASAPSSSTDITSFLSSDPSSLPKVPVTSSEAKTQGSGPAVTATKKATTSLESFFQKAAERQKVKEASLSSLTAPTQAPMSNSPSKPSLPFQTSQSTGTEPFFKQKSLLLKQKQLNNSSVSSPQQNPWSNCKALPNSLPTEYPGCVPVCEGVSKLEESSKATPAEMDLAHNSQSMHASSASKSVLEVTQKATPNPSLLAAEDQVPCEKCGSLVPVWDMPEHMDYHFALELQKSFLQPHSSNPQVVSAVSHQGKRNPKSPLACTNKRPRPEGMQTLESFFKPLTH

Structure (SMILES) | Potency | activity change, negative = inhibition
CC(C)CN(CC(C)C)C(=O)CN1c2cccc3cccc(c23)S1(=O)=O |  | -9.58%
Cc1ccc(-c2nn(-c3ccccc3)cc2/C=C2\SC(=S)N(CCCCCC(=O)O)C2=O)o1 | 44.7 µM (active) | 
Nc1ccc2c(c1)C(=Cc1cccnc1)c1ccccc1-2 |  | -16%
CC1CCN(C(=O)CSc2nnc(-c3ccco3)n2N)CC1 |  | -18.2%
CCOc1ccc2nc(N3CCCC(C(=O)Nc4cc(C)ccc4C)C3)sc2c1 (stereo unspecified) |  | -6.36%
Cc1nn(CC(=O)NCCc2ccccc2)c(=O)c2c1sc1ccccc12 |  | 7.02%
O=C(COC(=O)c1ccccc1O)NCc1ccco1 | 79.4 µM (active) | 
Cc1cccc(NC(=O)C2CC(=O)OC23CCCC3)c1 (stereo unspecified) | 25.1 µM (active) | 
O=C(O)c1cccc(N=NN2CCCCCC2)c1 |  | -6.41%
COc1ccc(OCC(=O)Nc2cccc(C(=O)OCc3cc(=O)n4nc(C)sc4n3)c2)cc1 |  | -20.5%
CCOc1ccccc1NC(=O)COc1ccc(S(=O)(=O)N2CCCC2)cc1 |  | -8.27%
COC(=O)c1ccc(-c2nc3cc(NC(C)=O)ccc3o2)cc1 |  | 0.0029%
CN=C1S/C(=C\c2c(OC)cc(OC)cc2OC)C(=O)N1C |  | -14%
C#CCOCCOCCOCCNc1nc(N2CCN(C(=O)C([C@@H](C)CC)n3cc(C(N)COC(=O)C(F)(F)F)nn3)CC2)nc(N2CCN(C(=O)[C@H](Cc3ccc(O)cc3)n3cc(C(N)[C@H](C)CC)nn3)CC2)n1 (stereo partly specified) |  | -12%
COc1ccc(S(=O)(=O)NCc2cccn2Cc2cccc(C)c2)cc1Cl |  | -14.1%
CCN(CC)CCCC(C)n1c2nc(=O)[nH]c(=O)c-2nc2cc(Cl)ccc21 (stereo unspecified) | 31.6 µM (active) | 
COc1ccc(C)cc1NC(=O)c1[nH]c(C)c(C(C)=O)c1C |  | -13.9%
O=C(Nc1cc(Cl)cc(Cl)c1)c1ccc2c(c1)N(Cc1cccc(Cl)c1)C(=O)c1ccccc1S2=O (stereo unspecified) |  | -22.9%
Cc1nc2c(C(=O)NCc3ccc4c(c3)OCO4)c[nH]n2c(=O)c1Cc1ccccc1F | 89.1 µM (active) | 
C[C@@H]1O[C@@H](OC[C@H]2O[C@@H](Oc3c(-c4ccc(O)cc4)oc4cc(O)cc(O)c4c3=O)[C@H](O)[C@@H](O)[C@@H]2O)[C@H](O)[C@H](O)[C@H]1O |  | -18.3%
O=C(CSc1nc2nccnc2c(=O)n1CCc1c[nH]c2ccccc12)Nc1ccccc1F |  | -13.3%
COc1ccc(C(=O)Nc2nonc2-c2ccc(OC)c(OC)c2)cc1Cl |  | -22.8%
O=C(CCSCc1cccc(F)c1)NCc1ccccc1 |  | 11.9%
C#CCOCCOCCOCCNc1nc(N2CCN(C(=O)CCCCCCCCCCNC(=O)[C@H](CCCCN)n3cc(C)nn3)CC2)nc(N2CCN(C(=O)CCCCCCCCCCNC(=O)[C@H](CO)n3cc(CCCSC)nn3)CC2)n1 | 89.1 µM (active) | 
Cc1cc(Cl)ccc1OCC(=O)N(Cc1ccc(N(C)C)cc1)C1CCS(=O)(=O)C1 (stereo unspecified) |  | -16.1%
O=C(NCCc1ccccc1)c1cnc2sc(N3CCCC3)nn2c1=O |  | -9.25%
